# Only some compounds are listed: those with a hit (about 2.7% of all), similar ones and a draw of the others.
# ClpP mod – qHTS Assay for Activators of ClpP; purified B. subtilis ClpP, FRET peptide cleavage, 20 min; 1.9% of 340,000 active; Potency, µM (top dose mostly 57.5 µM); AID 651965, 2013; ATP-dependent Clp protease proteolytic subunit (Bacillus subtilis (strain 168)), P80244; active means well fitted falling curve with a large enough effect; inconclusive means small, poorly fitted or top-dose-only effect; inactive means no such curve, though single readings can be large or run the other way; further: the source files actives as falling curves though it sought activators and does not explain the sign; nearly all actives have a fitted effect of over 65% in size
#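 Purified B. subtilis ClpP, 10 microg/mL final in Tris/HCl pH8 with KCl, BSA, glycerol and Tween-20, cleaved an Abz/nitrotyrosine-quenched decapeptide. Fluorescence (ex 320, em 430) was read at 0 and 20 min at room temperature. Delta was normalized to 5.8 microM ADEP and DMSO/no-enzyme controls.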
# gsp antagonist – qHTS for Antagonists of gsp, the Etiologic Mutation Responsible for Fibrous Dysplasia/McCune-Albright Syndrome: qHTS. gsp-mutant cells, cAMP HTRF, 30 min. Potency, µM (titrated, usually from 76.9 µM), actives largely listed as inhibitors. 0.4% of 340,000 active. AID 624288, 2012; calls by dose curve; cell line not stated here;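 further: intracellular cAMP measured with PDE inhibitor Ro 20-1724 present during compound exposure; nearly all actives have a fitted effect of over 65% in size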
#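 Measurement of cellular cAMP by homogeneous time-resolved fluorescence following a 30 min compound exposure at 37C. The PDE inhibitor […] was present throughout; the assay buffer was DPBS with 0.05% BSA and 0.005% Tween 20.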
# gsp agonist – qHTS for Agonist of gsp, the Etiologic Mutation Responsible for Fibrous Dysplasia/McCune-Albright Syndrome: qHTS | gsp mutant cells, cAMP HTRF, 30 min | Potency, µM (series often up to 76.9 µM), actives largely listed as activators | 0.13% of 340,000 active | AID 624287, 2012; active means well fitted activation curve with a large enough effect; inconclusive means small, poorly fitted or top-dose-only effect, or another doubt; inactive means no such curve, though single readings can be large or run the other way; cell line not stated here;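 further: phosphodiesterase inhibitor Ro 20-1724 added with compounds to block cAMP breakdown; nearly all actives have a fitted effect of over 60% in size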
#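 Cells stably selected in G418 were plated at 2000/well, grown 16-24 hr, then given compounds in DMSO with the PDE inhibitor […] (300 uM solution added) for 30 min at 37C; cAMP was read by HTRF.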
# RXFP1 agonist – qHTS Assay for Agonists of the Relaxin Receptor RXFP1 | Relaxin receptor 1 (Homo sapiens), Q9HBX9 | HEK293T-RXFP1 cAMP TR-FRET, 30 min; response scale: percent of porcine relaxin response, buffer zero | Potency, µM (top dose mostly 57.5 µM), usual class: activators | 0.3% of 370,000 active; active means well fitted activation curve with a large enough effect; inconclusive means small, poorly fitted or top-dose-only effect; further: nearly all actives have a fitted effect of over 60% in size
# Target sequence (Q9HBX9 whole entry, looked up): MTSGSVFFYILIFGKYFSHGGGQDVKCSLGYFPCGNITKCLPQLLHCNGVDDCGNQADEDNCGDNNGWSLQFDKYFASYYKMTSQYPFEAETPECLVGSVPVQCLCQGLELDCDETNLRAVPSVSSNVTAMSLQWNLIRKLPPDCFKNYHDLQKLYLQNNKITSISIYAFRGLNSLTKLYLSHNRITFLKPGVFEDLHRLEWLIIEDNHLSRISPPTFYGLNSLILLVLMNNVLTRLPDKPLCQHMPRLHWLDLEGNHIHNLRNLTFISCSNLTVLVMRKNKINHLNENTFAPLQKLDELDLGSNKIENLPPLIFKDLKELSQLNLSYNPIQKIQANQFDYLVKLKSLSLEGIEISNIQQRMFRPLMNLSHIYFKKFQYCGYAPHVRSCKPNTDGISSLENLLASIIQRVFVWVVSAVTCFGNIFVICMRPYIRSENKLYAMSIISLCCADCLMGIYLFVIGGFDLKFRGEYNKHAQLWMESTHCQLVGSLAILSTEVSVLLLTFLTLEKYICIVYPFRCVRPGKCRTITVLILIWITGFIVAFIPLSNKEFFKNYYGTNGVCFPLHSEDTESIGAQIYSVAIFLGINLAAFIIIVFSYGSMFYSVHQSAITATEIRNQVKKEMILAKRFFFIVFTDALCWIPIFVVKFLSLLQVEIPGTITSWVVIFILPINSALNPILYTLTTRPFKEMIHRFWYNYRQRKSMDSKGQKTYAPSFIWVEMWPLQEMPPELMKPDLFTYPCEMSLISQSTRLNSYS
#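 cAMP rise read by TR-FRET after 30 min, 37C compound exposure (up to 58 uM) in RXFP1-transfected HEK293 cells with Ro 20174 present. EC50 from Hill-equation fits, with 29 nM porcine relaxin as 100% and buffer as basal.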
# RXFP1 antag – qHTS Assay for Antagonists of the Relaxin Receptor RXFP1; Relaxin receptor 1 (Homo sapiens), Q9HBX9; HEK293-RXFP1, relaxin-stimulated cAMP HTRF, 30 min; stronger effect = lower value; activity change, negative = inhibition, % at 57.5 µM; 0.59% of 350,000 active; AID 1259400, 2018;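 active means activity change of -60% or lower, but not beyond a set lower limit; inconclusive means change between -60% and -40%, or beyond the set limit; inactive means change above -40%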
# pAkt inh – HTS Assay for Inhibitors of Akt Phophorylation: Primary Screen; AID 651550, 2012; 0.32% of 360,000 active; activity change, % for hits at 50 µM; Neuro2A IGF-stimulated pAkt S473 HTRF, 20 min; stronger effect = lower value; in the data active means activity change below about -80%; inconclusive means mostly about -51% to -80%
#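 Neuro2A cells in DMEM with 0.5% FBS, overnight at 37 deg C, given compound at single 50 µM final, then IGF (6 nM final) for 20 min at 37 deg C. Lysed; phospho-Akt Ser473 by HTRF after 24 h, 665/615 ratio.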
# A number is an active result; – = inactive; ? = inconclusive; · = not tested or not shown; [ ] = another dose, or the depositor's remark.
SMILES,ClpP mod,gsp antagonist,gsp agonist,RXFP1 agonist,RXFP1 antag,pAkt inh
CCc1ccccc1NC(=O)c1oc(=O)c2ccccc2c1-c1ccccc1,–,·,·,–,–,·
Cc1c(N2CCCC2)cc2c(c1N)C(C)(C)CC2(C)C,–,–,–[15.4 µM],–,-70.7,–
CC1CCN(S(=O)(=O)c2ccc3[nH]cc(C(=O)NCCN4CCOCC4)c(=O)c3c2)CC1,25µM,–,–,–,–,–
COc1nc(=O)n(C2OC(CO)C(O)C2O)cc1C (configuration not stated),35.5µM,–,–,·,–,–
OCCNc1ncnc2c1ncn2[C@H]1CN(Cc2ccc3c(c2)OCO3)C[C@@H](CO)O1,–,·,·,·,·,–
Cc1oc2c(CN3CCCC3)c(O)ccc2c(=O)c1Oc1ccccc1Br,–,–,?,–,–,-85.0%
Cn1c2ccccc2n2c(=O)c(Cl)c(-c3ccccc3)c(C#N)c12,28.2µM,?,–,–,–,–
CC(=O)Nc1nonc1-c1nc2ccccc2n1CC1CC1,?,–,–,–,–,–
Fc1ccccc1-c1ccc(/C=N/Nc2nc3ccccc3[nH]2)o1,–,39.8µM,–,–,?,–
CCN(CC)CCN1C(=O)C(O)=C(C(=O)c2cc3ccccc3o2)C1c1cccnc1 (configuration not stated),–,–,?,–,–,–
O=C(Nc1cccc(O)c1)C1CCCN1C(=O)OCc1ccccc1 (configuration not stated),28.2µM,–,–,–,–,–
CC1=CC(c2ccccc2)n2nc(NS(=O)(=O)c3ccc(C)cc3)nc2N1 (configuration not stated),?,–,–,–,–,·
O=C1c2ccccc2C(O)N1Cc1ccco1 (configuration not stated),–,–,–,–,–,–
CCOC(=O)c1[nH]c2ccc(OCC)cc2c1NC(=O)CN1CCN(c2ccccn2)CC1,18µM,–,–,–,–,–
COC(=O)c1ccc(C(=O)OC)c(NC(=S)N2CCN(C)CC2)c1,·,–,–,–,–,–
COc1ccc(NC(=O)Cc2nnc(SCC(=O)Nc3cc(C)ccc3OC)n2C)cc1,25µM,–[15.4 µM],–,–,–,–
Cc1nc(NC(=O)COC(=O)C2CC3CCCC(C2)C3=O)c(Cl)cc1Cl (configuration not stated),–,–,–[15.4 µM],·,–,–
CC1=NN(c2ccccc2)C(=O)C1C=Nc1ccc(N(C)C)cc1 (configuration not stated),·,?,–[15.4 µM],–,-69,–
O=C1C(=O)C(c2cc(O)c(O)c(O)c2)Oc2cc(O)cc(O)c21 (configuration not stated),–,·,·,·,·,·
CCOc1ccc(-n2cc(-c3ccccc3)c3c(NC4CCCC4)ncnc32)cc1,11µM,·,·,–,–,·
O=C1c2[nH]nc(-c3ccccc3O)c2C(c2ccccc2)N1Cc1ccco1 (configuration not stated),–,?,–,–,–,–
Cc1nn(CC(=O)NC2CC2)c(=O)c2cc3cc(F)ccc3n12,?,·,·,–,–,·
CCc1cccc2c(-c3ccccc3)nc(SCC(=O)Nc3ccccc3OC)nc12,–,·,·,–,–,·
O=C(Cn1[nH]c(=O)c2ccccc2c1=O)OCC(=O)c1ccc(Br)cc1,·,–,–[15.4 µM],–,-76,–
O=C(O)/C=C/C(=O)Nc1ccc(Oc2ccccc2)cc1,·,–,–[15.4 µM],–,–,–
SMILES,ClpP mod,gsp antagonist,gsp agonist,RXFP1 agonist,RXFP1 antag,pAkt inh
CCCCCn1c(=O)[nH]c2cc(C(=O)NCCc3ccc(OC)c(OC)c3)ccc2c1=O,–,–,–,–,–,–
Nc1nc2ccccc2cc1-c1cccs1,–,–,–,–,–,–
O=C(O)CSc1ncnc2c1oc1ccccc12,–,–,–,?,–,–
CCOC(=O)c1cc(NC(=O)CC(C)(C)CC(=O)O)ccc1N1CCCCC1,·,32µM,–,–,–,–
O=C1C=CC(=O)N1CCCCCCCCCCN1C(=O)C=CC1=O,·,35µM,–,·,–,–
Cc1ccccc1NC(=S)NCCC(c1ccccc1)c1ccccc1,12.6µM,–,–,–,·,–
CC1CCCC(C)N1C(=O)CSCc1ccc(Cl)cc1 (configuration not stated),–,35µM,–,–,–,–
COc1cccc(-c2nc3c(c(C)nn3-c3ccccc3)c3cc(OC)c(OC)cc23)c1,–,·,·,–,–,·
Cc1ccccc1C(=O)Nc1ccc(C(=O)N2CCCC(O)c3cc(Cl)ccc32)c(C)c1 (configuration not stated),·,·,·,·,–,·
Cc1ccc(-c2nc(=Nc3c(C)cc(C)cc3C)sn2-c2ccccc2)cc1,–,·,·,·,·,·
C=CCn1c(NC(=O)c2ccccc2Cl)c(C#N)c2nc3ccccc3nc21,?,–,–,–,–,–
Cc1ccc(CN(Cc2cc3cc(C)ccc3[nH]c2=O)C(=O)N2CCOCC2)cc1,?,–,–,–,–,-106.3%
c1ccc(OCCOCCN2CCN(C(c3ccccc3)c3ccccc3)CC2)cc1,–,–,–,–,–,–
CN1CCN(c2nc3c(c(=O)n(C)c(=O)n3C)n2Cc2cccc3ccccc23)CC1,–,–,25.1µM,–,–,–
CCO[C@H](Cc1ccc(OCCc2ccc(OS(C)(=O)=O)cc2)cc1)C(=O)O,·,·,·,·,–,·
COc1ccc(CN(CCN(C)C)c2ccccn2)cc1,–,–,·,–,–,–
Cc1ccc(S(=O)(=O)N2CCN(c3nc(-c4cncn4C)nc4ccccc34)CC2)cc1,32µM,·,·,·,·,·
COCCCCOc1cc2nc(N3CCCN(C)CC3)nc(NC3CCN(C)CC3)c2cc1OC,–,·,·,·,·,·
COc1ccc(NC(=O)CSc2nc3nc(C)c(Cc4ccccc4Cl)c(C)n3n2)cc1OC,–,·,·,–,–,·
CCOc1ccccc1CNC(=O)CN1C(=O)CCc2cc(S(=O)(=O)N3CCCCC3)ccc21,–,·,·,–,·,·
COc1ccc(NC(=O)CN(C)CC(=O)N2CCCCCC2)cc1,–,–,–[15.4 µM],–,-90,–
CCc1ccc(CN2C(=O)c3ccccc3C2C(=O)NCCc2ccc(OC)c(OC)c2)cc1 (configuration not stated),–,·,·,–,–,·
COC(=O)c1ccccc1NC(=O)C(=O)NCC1CCCO1 (configuration not stated),–,–,–,–,–,–
Oc1ccc(N2CCN(c3ncnc4sc(-c5ccccc5)cc34)CC2)cc1,·,–,–[15.4 µM],–,–,–
COC(=O)c1sc(-c2cccs2)cc1NC(=O)/C=C/C(=O)O,·,22µM,?,–,?,–
COc1ccc(-c2cc(C(F)(F)F)nc(SCC(=O)NCc3cccs3)n2)cc1OC,25µM,–,–,–,–,–
